In PubChem BioAssay (NCI) one finds growth inhibition data, which are given here for 20 molecules.

About 79,000 compounds went through this panel and 15% of them were active in at least one assay; those are over-represented in the sample as a whole. A number with no mark means an inactive call. Activity calls are given as the source filed them. Rule as the data show it: active = growth inhibition above about 70%; inactive = the rest. Where a SMILES comes first, the peptide text is derived from it. [ ]: non-standard residue; d: D form. The star is where a group is joined. ξ: configuration not given here. Bz = O=C(c1ccccc1)*; Bn = c1ccc(C*)cc1; ξC = NC(CS)C(=O)O

A short description of assay [1]: NCI Yeast Anticancer Drug Screen. Data for the rad50 strain (AID 155).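 Also: 0% = growth of vehicle-only cultures of the same strain.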 The settings on record: S. cerevisiae rad50 strain growth inhibition; at 50.0 µM; active compounds read high. The method in brief:
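DNA repair mutant yeast, compound exposure, growth read-out; inhibition is taken relative to vehicle.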

Assay [2] can be described thus: NCI Yeast Anticancer Drug Screen. Data for the mec2-1 strain (AID 157). The settings on record: S. cerevisiae mec2-1 strain, at 50.0 µM, active compounds read high. The essentials:
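Test agents were screened against the mec2-1 yeast strain, with defined DNA repair or cell cycle alteration. Growth was scored as inhibition against vehicle-only controls.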

The nature of assay [3]: NCI Yeast Anticancer Drug Screen. Data for the sgs1 mgt1 strain (AID 161).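 Also: 0% = growth of cultures given vehicle only.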 The settings on record: S. cerevisiae sgs1 mgt1 strain, at 50.0 µM, active compounds read high. The essentials:
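Mutant yeast exposed to compound; growth scored against vehicle-only wells.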

Assay [4] is described as follows: NCI Yeast Anticancer Drug Screen. Data for the cln2 rad14 strain (AID 165).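 Also: 0% = growth equal to vehicle treated cultures.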 The settings on record: S. cerevisiae cln2 rad14 strain, at 50.0 µM, active compounds read high. The method in brief: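 Growth of compound-exposed yeast (cln2 rad14 genotype) measured and expressed as inhibition relative to vehicle.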
Assay [5] can be described thus: NCI Yeast Anticancer Drug Screen. Data for the bub3 strain (AID 167). The settings on record: S. cerevisiae bub3 mutant strain, at 50.0 µM, active compounds read high. The method in brief:
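In this screen, a yeast mutant lacking normal mitotic checkpoint function is challenged with compound. Relative growth versus vehicle gives the inhibition value.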

Assay [6] is described as follows: NCI Yeast Anticancer Drug Screen. Data for the mlh1 rad18 strain (AID 175). The settings on record: S. cerevisiae mlh1 rad18 strain growth inhibition; at 50.0 µM; active compounds read high. The method in brief: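 In this whole-cell yeast screen, a strain with altered DNA damage repair is challenged with compound, and its growth is measured against matched vehicle-treated controls.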

For `Cc1cc([N+](=O)[O-])cnc1Cl`, the growth inhibition is -14.1% in assay [1]; -22.2% in assay [2]; -11.6% in assay [3]; -15.9% in assay [4]; 12% in assay [5]; -16.8% in assay [6].

For the molecule `O=C(CNC(=O)c1ccccc1)NC(CSCc1ccccc1)C(=O)O` (stereo not given) (Bz-Gly-[ξC](Bn)-OH), the growth inhibition is -12.4% in assay [1]; 5.55% in assay [2]; -28.8% in assay [3]; -19.1% in assay [4]; -34.2% in assay [5]; -1.3% in assay [6].

For the molecule `COc1ccc(N=Nc2c(C)nc(N)nc2C)cc1`, the growth inhibition in assay [1] was 2.1%; in assay [2] it was 18%; in assay [3] it was 8.05%; in assay [4], -26.8%; in assay [5], -14.3%; in assay [6] it was 12.6%.

As to `O=C1CCCC(=O)N1CCCO`, the growth inhibition in assay [1] was 10.1%; in assay [2] it was -6.4%; in assay [3] it was -24.2%; in assay [4], -91%; in assay [5], -6.4%; in assay [6] it was 6.5%.

`CCOC(=O)Sc1nccn1C`: the growth inhibition is 8.05% in assay [1]; -19.2% in assay [2]; 3.25% in assay [3]; -4.7% in assay [4]; -13.2% in assay [5]; -0.45% in assay [6].

In the case of `CCCCCC(CN(C)C)C(=O)CC(SCC)c1ccc(Cl)c(Cl)c1` (stereo not given), the growth inhibition was 99.5% (active) in assay [1]; 99.5% (active) in assay [2]; 99.5% (active) in assay [3]; 99.5% (active) in assay [4]; 99.2% (active) in assay [5]; 99.3% (active) in assay [6].

As for `N#CC1C[C@@H]2CC3(CCC2CN1C(=O)c1ccccc1)OCCO3` (stereo not given in full), the growth inhibition is 8.25% in assay [1]; -9.6% in assay [2]; -12.1% in assay [3]; -24.6% in assay [4]; 0.9% in assay [5]; -14% in assay [6].

Turning to `c1ccc(-c2c(-c3ccc4c(c3)OCO4)c(-c3ccc4c(c3)OCO4)c(-c3ccccc3)c3ccccc23)cc1`, the growth inhibition was 32.4% in assay [1]; 20.6% in assay [2]; 19.8% in assay [3]; 28.2% in assay [4]; -1.95% in assay [5]; 23.4% in assay [6].

As for `O=C(Nc1ccc(O)cc1)c1ccccc1O`, the growth inhibition was 31.6% in assay [1]; -20.4% in assay [2]; 14.3% in assay [3]; -5.95% in assay [4]; 15.4% in assay [5]; 1.25% in assay [6].

In the case of `CCn1c(=O)c2[nH]c(Cl)nc2n(CC(C)Cl)c1=O` (stereo not given), the growth inhibition in assay [1] is 19.1%; in assay [2] it was -5%; in assay [3], 6.15%; in assay [4] it was 17.8%; in assay [5], 5.35%; in assay [6], 19.1%.

With `CC1=C/C(=N/Nc2ccc([N+](=O)[O-])cc2[N+](=O)[O-])CC(C)(C)C1`, the growth inhibition is -21.3% in assay [1]; -27.2% in assay [2]; 18.4% in assay [3]; -41% in assay [4]; 3.1% in assay [5]; 3.5% in assay [6].

`Cc1ccc(O)c2occ(C)c12`: the growth inhibition in assay [1] is 17.7%; in assay [2] it was 12.1%; in assay [3] it was 10.5%; in assay [4], 36.9%; in assay [5], -2.8%; in assay [6], 39.5%.

As to `Cc1cc(C)c(C)c(C)c1C`, the growth inhibition in assay [1] is 17.6%; in assay [2], -8.15%; in assay [3], 14.8%; in assay [4], 2.55%; in assay [5], -3.6%; in assay [6], 20.6%.

Consider `COc1ccc(OC)c(/C=C/c2ccccc2)c1`, for which the growth inhibition in assay [1] was 0.5%; in assay [2], -29.1%; in assay [3], 8.25%; in assay [4], -24.8%; in assay [5], 1.6%; in assay [6] it was -14.9%.

For `Cc1c2c(C#N)nccc2c(C)c2c1c1ccccc1n2Cc1ccccc1`, the growth inhibition in assay [1] was 33.5%; in assay [2], 14.1%; in assay [3] it was -8.3%; in assay [4], 20.9%; in assay [5], -28.7%; in assay [6] it was -45.6%.

Consider `C=CC(=O)Nc1ccc(Br)cc1`, for which the growth inhibition in assay [1] was 2.85%; in assay [2] it was -9.2%; in assay [3], -4.35%; in assay [4], -6.9%; in assay [5], 8.65%; in assay [6], 2.35%.

For the molecule `Cc1ccc(-n2nc(C)cc2C)nn1`, the growth inhibition was -3.55% in assay [1]; 11.2% in assay [2]; -9.75% in assay [3]; -25.7% in assay [4]; 26.6% in assay [5]; -13.8% in assay [6].

For the molecule `Clc1ccc(C2=NON(c3ncccn3)C3N=CC=CN23)cc1` (stereo not given), the growth inhibition is 9.7% in assay [1]; -20.8% in assay [2]; 0.55% in assay [3]; -6.75% in assay [4]; 0.05% in assay [5]; 19% in assay [6].

As for `O=C(O)c1cc(=O)c2cc(Cc3ccccc3)ccc2[nH]1`, the growth inhibition in assay [1] was 4.7%; in assay [2] it was 6.5%; in assay [3], 10.4%; in assay [4], 9.8%; in assay [5], 11.1%; in assay [6], 12.8%.

As to `O=C(COc1ccc(Cl)cc1C(=O)O)NCc1cccc2ccccc12`, the growth inhibition in assay [1] was -0.2%; in assay [2], 36%; in assay [3], 41.8%; in assay [4], 0.9%; in assay [5], 46%; in assay [6] it was 31.6%.
